{
  "source": "PubChem BioAssay (Tox21)",
  "note": "Results filed as inconclusive are left out. Activity calls are given as the source filed them. Calls come from the whole dose curve; as a rule, active = well fitted cell-killing curve with a large enough effect in the repeat runs; inconclusive = weak or mixed curves; inactive = flat fitted curve, though single readings scatter. % is set by controls: 0 for no effect and ±100 for the full control effect.",
  "data": [
    {"experiment": "qHTS assay to identify small molecule antagonists of the estrogen receptor beta (ER-beta) signaling pathway - cell viability counter screen (AID 1259382); note: nearly all actives have a fitted effect of over 55% in size", "conditions": "ER-beta-UAS-bla HEK293T viability, CellTiter-Glo luminescence, 16 h; series mostly up to 92.4 µM; activity change, negative = cytotoxicity: at the top concentration", "text": "U.S. Tox21 Program National Center for Advancing Translational Sciences [NCATS] NIH Chemical Genomics Center [NCGC] U.S. Environmental Protection Agency [EPA] National Institutes of Environmental Health Sciences [NIEHS] National Toxicology Program [NTP] U.S. Food and Drug Administration [FDA] Tox21 Assay Overview: Estrogen receptor (ER), a nuclear hormone receptor, plays an important role in development, metabolic homeostasis and reproduction. Two subtypes of ER, ER-alpha and ER-beta, have similar expression patterns with some uniqueness in both types. Endocrine disrupting chemicals (EDCs) and their interactions with steroid hormone receptors like ER causes disruption of normal endocrine function. To identify the compounds that inhibit ER signaling, an ER-beta-UAS-bla GripTite cell line (Life Technologies, Madison, WI, USA) containing a beta-lactamase reporter gene under the control of an UAS response element was used to screen Tox21 10K compound library. The cytotoxicity of the Tox21 compound library against the ER-beta-bla cell line was tested in parallel by measuring the cell viability using CellTiter-Glo assay in the same wells.\nTox21 Assay Protocol Summary: ER-beta-UAS-bla HEK293T cells were dispensed at 2,000 cells/4 uL of assay medium containing 2% charcoal stripped FBS per well into black wall/clear-bottom 1536-well plates using a Multidrop Combi (ThermoFisher Scientific, Waltham, MA) dispenser. After the assay plates were incubated at a 37C and 5% CO2 for 6 hr, 23 nL of compounds dissolved in DMSO, positive controls or DMSO only was transferred to the assay plate by a Pintool station (Kalypsys, San Diego, CA), followed by addition of 1 uL (1nM as final concentration) of 17-beta-estradiol (E2) in assay medium using a Flying Reagent Dispenser (FRD, Aurora Discovery, San Diego, CA). The plates were incubated at 37C and 5% CO2 for 16 hr. Then 1 uL of LiveBLAzer B/G FRET substrate was added using a Flying Reagent Dispenser, the plates were incubated at room temperature for 2 hours, and fluorescence intensity was measured by an Envision plate reader (PerkinElmer, Shelton, CT). For cell viability readout that measures cytotoxicity, 4 uL/well of CellTiter-Glo reagent was added into the assay plates using a FRD. After 30 min incubation at room temperature, the luminescence intensity in the plates was measured using a ViewLux (PerkinElmer) plate reader.", "values": [
      {"molecule": "O=C1c2ccccc2-c2ccccc21", "activity change, negative = cytotoxicity": "3.94% (inactive)"},
      {"molecule": "CCc1nccnc1C", "activity change, negative = cytotoxicity": "1.36% (inactive)"},
      {"molecule": "CC(C)CCCCCCOC(=O)C1CCCCC1C(=O)OCCCCCCC(C)C", "note": "(stereo not given)", "activity change, negative = cytotoxicity": "1.37% (inactive)"},
      {"molecule": "CCCCCCCCCCCCCCCCI", "activity change, negative = cytotoxicity": "-0.0745% [at 19 µM] (inactive)"},
      {"molecule": "COc1cc([N+](=O)[O-])ccc1N", "activity change, negative = cytotoxicity": "1.97% (inactive)"},
      {"molecule": "OC(CCN1CCCCC1)(c1ccccc1)c1ccccc1", "activity change, negative = cytotoxicity": "-2.27% [at 42.5 µM] (inactive)"},
      {"molecule": "Cn1c(=O)c2c(ncn2CC2OCCO2)n(C)c1=O", "activity change, negative = cytotoxicity": "-0.83% [at 42.5 µM] (inactive)"},
      {"molecule": "CC(C)(C)NCCO", "activity change, negative = cytotoxicity": "-16.7% (inactive)"},
      {"molecule": "Nc1ccc(S(=O)(=O)NC(=O)c2ccccc2)cc1", "activity change, negative = cytotoxicity": "1.5% [at 42.5 µM] (inactive)"},
      {"molecule": "NCCc1ccn[nH]1", "activity change, negative = cytotoxicity": "2.82% [at 42.5 µM] (inactive)"},
      {"molecule": "CCOC(=O)CC#N", "activity change, negative = cytotoxicity": "10.7% (inactive)"},
      {"molecule": "C[C@H](CCC(=O)NCC(=O)O)[C@H]1CC[C@H]2[C@@H]3[C@H](O)C[C@@H]4C[C@H](O)CC[C@]4(C)[C@H]3C[C@H](O)[C@]12C", "activity change, negative = cytotoxicity": "5.02% (inactive)"},
      {"molecule": "CCN(CCC#N)c1ccccc1", "activity change, negative = cytotoxicity": "1.61% (inactive)"},
      {"molecule": "CC1(N)CCC(C(C)(C)N)CC1", "note": "(stereo not given)", "activity change, negative = cytotoxicity": "0.828% (inactive)"},
      {"molecule": "C=CCOCC(O)CCl", "note": "(stereo not given)", "activity change, negative = cytotoxicity": "-2.1% (inactive)"},
      {"molecule": "O=c1[nH]c(=O)c2ccccc2o1", "activity change, negative = cytotoxicity": "12.2% [at 42.5 µM] (inactive)"},
      {"molecule": "CO/N=C(/C(=O)N[C@@H]1C(=O)N2C(C(=O)O)=C(Cn3nnc(C)n3)CS[C@H]12)c1csc(N)n1", "activity change, negative = cytotoxicity": "3.96% [at 42.5 µM] (inactive)"},
      {"molecule": "CCCCOC(=O)C(C)OC(=O)CCC", "note": "(stereo not given)", "activity change, negative = cytotoxicity": "0.949% (inactive)"},
      {"molecule": "CCCCCCCC[Si](OCC)(OCC)OCC", "activity change, negative = cytotoxicity": "3.33% (inactive)"},
      {"molecule": "NS(=O)(=O)c1ccccc1OC(F)(F)F", "activity change, negative = cytotoxicity": "0.778% (inactive)"},
      {"molecule": "O=S(=O)(O)SSS(=O)(=O)O", "activity change, negative = cytotoxicity": "5.59% (inactive)"},
      {"molecule": "CC(C)c1ccccc1O", "activity change, negative = cytotoxicity": "11.5% (inactive)"},
      {"molecule": "CCCCCC1Nc2cc(C(F)(F)F)c(S(N)(=O)=O)cc2S(=O)(=O)N1", "note": "(stereo not given)", "activity change, negative = cytotoxicity": "-6.25% [at 42.5 µM] (inactive)"},
      {"molecule": "C=CCOC(=O)c1ccc(C(=O)OCC=C)c(C(=O)OCC=C)c1", "activity change, negative = cytotoxicity": "-5.05% (inactive)"},
      {"molecule": "CCCCCC(=O)OCC", "activity change, negative = cytotoxicity": "11.5% (inactive)"},
      {"molecule": "F[Si-2](F)(F)(F)(F)F", "activity change, negative = cytotoxicity": "2.11% (inactive)"},
      {"molecule": "CC(C)COC(=O)/C=C/c1ccccc1", "activity change, negative = cytotoxicity": "0.165% (inactive)"},
      {"molecule": "C=CC(C)(O)CC/C=C(\\C)CC", "note": "(stereo not given)", "activity change, negative = cytotoxicity": "7.38% (inactive)"},
      {"molecule": "CCC(CO)CO", "activity change, negative = cytotoxicity": "5.58% (inactive)"},
      {"molecule": "CCCCC(C)C(=O)O", "note": "(stereo not given)", "activity change, negative = cytotoxicity": "-1.02% (inactive)"},
      {"molecule": "CCCCC/C=C/CC(=O)OC", "activity change, negative = cytotoxicity": "-2.72% (inactive)"},
      {"molecule": "O=C(/C=C/c1ccccc1)NCCO", "activity change, negative = cytotoxicity": "-1.55% [at 42.5 µM] (inactive)"},
      {"molecule": "CC1CCC(C(C)(C)S)C(=O)C1", "note": "(stereo not given)", "activity change, negative = cytotoxicity": "-7.03% (inactive)"},
      {"molecule": "O=C(O)C(=O)Nc1cccc(-c2nn[nH]n2)c1", "activity change, negative = cytotoxicity": "4.72% [at 42.5 µM] (inactive)"},
      {"molecule": "O=S1(=O)CCCC1", "activity change, negative = cytotoxicity": "4.79% (inactive)"},
      {"molecule": "CC(=O)c1ccc2c(c1)CCCC2", "activity change, negative = cytotoxicity": "3.16% (inactive)"},
      {"molecule": "Cc1cccc(Nc2ccncc2S(=O)(=O)NC(=O)NC(C)C)c1", "activity change, negative = cytotoxicity": "10.8% [at 42.5 µM] (inactive)"},
      {"molecule": "C/C=C(\\C)C(=O)OCC/C=C\\CC", "activity change, negative = cytotoxicity": "-0.161% (inactive)"},
      {"molecule": "C[N+](C)(C)CC(O)CCl", "note": "(stereo not given)", "activity change, negative = cytotoxicity": "3.41% (inactive)"},
      {"molecule": "CNCc1ccccc1", "activity change, negative = cytotoxicity": "5.37% [at 42.5 µM] (inactive)"}
    ]}
  ]
}
